# Assay results taken from PubChem BioAssay (NCI).
# This is part of a sample that, as a whole, favours compounds with a hit. Of some 83,000 tested, about 20% had one in any assay.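 The test compound was applied at a single concentration to cells in 96-well plates for 48 hours, and percent growth was recorded.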 Unmarked numbers belong to inactive results. Active and inactive are the calls of the source.
# Test system: SK-MEL-5 melanoma
# Test: NCI-60 one-dose screen, 48 h (100 = growth as untreated, 0 = no growth, -100 = all killed)
# Conditions: 10 µM unless noted
# Method: Growth inhibition of the SK-MEL-5 human tumor cell line is measured as a screen for anti-cancer activity. Cells are grown in 96 well plates and exposed to the test compound for 48 hours. Compounds are tested at a single concentration, which is 10^-5 M for most compounds. The reported endpoint is percent growth (GI% or GIPRCNT), where numbers from 0 - 100% represent growth inhibition, and numbers from -100% - 0 represent cell death. For example, a value of 40 represents 60% growth inhibition. A value of 0 means no net growth occurred over the course of the experiment. A value of -40 indicates 40% of cells at the beginning of the experiment died by the end of the experiment. A value of -100 means all cells are dead at the end of the experiment.
# NCI-60 Human Tumor Cell Lines Screen was performed using the standard one-dose NCI protocol, which is described in more detail at https://dtp.cancer.gov/discovery_development/nci-60/default.htm.
# Compounds with GIPRCNT values below 10 were considered active. Activity score was based on GIPRCNT using the following formula: […]
# Score is 0 for GIPRCNT values of 100 or above, 50 for GIPRCNT values of 0, and 100 for GIPRCNT values of -100.
row,SMILES,growth
1,COc1cc(/C=C2/C(=O)Nc3ccc(Cl)cc32)ccc1OCc1ccc(Cl)cc1,89.2%
2,O=C(Nc1ccccc1)Nc1nc2ccc([N+](=O)[O-])cc2[nH]1,40.4%
3,CS(=O)(=O)c1nccc(-c2c(-c3cccc(OCc4ccc(Cl)c(C(F)(F)F)c4)c3)nc3sccn23)n1,97.2%
4,Cc1cc(NS(=O)(=O)c2ccc(NC(=O)CSc3nc4ccccc4c(=O)n3-c3ccccc3)cc2)no1,98.4%
5,O=C(N/N=C/c1cc2ccccc2nc1Cl)c1cc(-c2nc3ccccc3[nH]2)nc2ccccc12,81.9%
6,CC(C)(C)c1cc(NC(=O)Nc2ccc(-c3cn4c5c(sc4n3)CCc3c[nH]cc3-5)cc2)no1,19.1%
7,CN1CCN(CCNc2nc(-c3cccc(NS(=O)(=O)c4cccc5c(N(C)C)cccc45)c3)cs2)CC1,12.2%
8,N#Cc1c(-c2cccs2)cc(-c2cnccn2)nc1SCC(=O)N/N=C/c1ccncc1,101%
9,CN1CCN(Cc2ccc(NC(=O)c3cncc(C#Cc4cnc5ccc(OCC6COC6)nn45)c3)cc2C(F)(F)F)CC1,-97% (active)
10,Cc1ccccc1N1CCN(C2=C(Cl)C(=O)c3ncccc3C2=O)CC1,88.8%
11,CN(C)CCCOc1ccc(C(=C(c2ccccc2)C2CCCC2)c2ccc(OCCCN(C)C)cc2)cc1,-95.7% (active)
12,CC(Nc1c(C#N)cnc2ccc(-c3cncc(-c4n[nH]c(=O)o4)c3)cc12)c1ccccc1 (stereo not given),-84.8% (active)
13,Cc1ccc2c(n1)C(=O)C(Cl)=C(Nc1ccc(C(C)C)cc1)C2=O,37.3%
14,N#Cc1nc(-c2ccc(Cl)cc2)oc1N1CCC(S(=O)(=O)N2CCOCC2)CC1,98.1%
15,C/C(=N\NC(=O)Nc1ccccc1)c1nnn(-c2ccc([N+](=O)[O-])cc2)c1C,99.6%
16,O=C(CCCCCCNC(=O)c1csc(Br)n1)NO,17.7%
17,NS(=O)(=O)c1cccc(Nc2nc(SCC(=O)c3ccc(Cl)cc3)nc3c2CCC3)c1,94.9%
18,CC(C)(C)OC(=O)Nc1ccc(-c2cccc(Oc3ccc4nnc(Cl)n4n3)c2)cc1,19.5%
19,Cc1ccc(NC2=C(Cl)C(=O)c3nc(C)ccc3C2=O)c(C)c1,-50.2% (active)
20,CCCCCCCCCCCC(=O)NC(C)(C)C(=O)N1CCCC1C(=O)NC(C)(C)C(=O)NC(C)(C)C(=O)N1CCCC1C(=O)NC(C)(C)C(=O)NC(C)(C)C(=O)N1CCCC1C(=O)NC(C)C(=O)NCCC(=O)NC(C)C(=O)NC(C)(C)C(=O)NC(C)(C)C(=O)NC(C)(C)C(=O)NCCC(=O)NC(C)(C)C(=O)NC(C)(C)C(=O)NC(C)(C)C(=O)NC(C)C(=O)NCCC(=O)O (stereo not given),-98.5% (active)

row,SMILES,growth
1,C/C(=N\NC(N)=S)c1nnn(-c2ccc([N+](=O)[O-])cc2)c1C,100%
2,N#Cc1cccc(-c2cc(-c3ccc4c(c3)OCCO4)[nH]n2)c1,12.1%
3,COc1ccc(Cn2cc(C#N)c(N)c2C(C)=O)cc1,100%
4,COc1ccc(/C=N/NC(=O)CSc2nc(-c3cnccn3)cc(-c3cccs3)c2C#N)cc1,72.5%
5,O=S(=O)(NCCCNc1nccc(-c2[nH]c(-c3ccccc3)nc2-c2ccc(F)c(O)c2)n1)c1cccc2ccccc12,34.1%
6,N#Cc1cnc2ccc(-c3cnc4n[nH]nc4c3)cc2c1N1CCc2cc(F)c(Cl)cc21,-45% (active)
7,Fc1ccc2nc(-c3cnn4cccnc34)sc2c1,90%
8,NC(=S)n1c(=O)n(-c2cccc(C(F)(F)F)c2)c(=O)c2cc(-c3ccc(F)cc3F)ccc21,-57.3% (active)
9,CSc1ccc(C(=NNS(=O)(=O)c2ccc(C)cc2)c2ccc(Cl)cc2)cc1,99.3%
10,C#C[C@]1(O)CC[C@H]2[C@@H]3CC=C4c5sc(N6CCN(C)CC6)nc5CC[C@]4(C)[C@H]3CC[C@@]21C,38.5%
11,CCn1c2ccc(/C=N/N(C)S(=O)(=O)CCN(C)C)cc2c2cc(/C=N/N(C)S(=O)(=O)CCN(C)C)ccc21,62.4%
12,COc1ccc(C2CC(c3cccc(OCCCCOc4cccc(C5=NOC(c6ccc(OC)cc6)C5)c4)c3)=NO2)cc1 (stereo not given),97.5%
13,CC(=C(c1ccc(OCCN2CCCC2)cc1)c1ccc(OCCN2CCCC2)cc1)c1ccc(Cl)cc1,-94.9% (active)
14,O=C1C(N2CCN(c3ccccc3)CC2)=C(Cl)C(=O)c2ncccc21,95.1%
15,CS(=O)(=O)c1ccc(/C(=N/N=C(N)N)c2ccc(Cl)cc2)cc1,92.2%
16,CC(=O)Nc1cc(N2CCOCC2)c2nc(NC(=O)c3[nH]c(C)c(Cl)c3Cl)sc2c1,77.6%
17,O=S(=O)(NCCCNc1nccc(-c2[nH]c(-c3ccccc3)nc2-c2ccc(F)c(O)c2)n1)c1ccccc1,59.9%
18,Cc1[nH]c(C(=O)Nc2ccc(C(N)=O)cc2N2CCOC(C)C2)c(Cl)c1Cl (stereo not given),97.2%
19,CC(=O)OC[C@]12CC[C@@H](C(=O)/C=C/c3cccnc3)[C@@H]1[C@H]1CC[C@@H]3[C@@]4(C)CC[C@H](OC(C)=O)C(C)(C)[C@@H]4CC[C@@]3(C)[C@]1(C)CC2,-96.2% (active)
20,C#CCOc1ccc(/C=N/Nc2nc(-c3ccc(OC)cc3)cs2)cc1,70.1%
